Reference: PubChem BioAssay
Calls of active or inactive are those of the source.

Columns and labels:
Albumin (Bos taurus) = Albumin (Bos taurus) (UniProt P02769); assay: bovine serum albumin binders on microarray, profiling panel, artefact control for SMM control protein annotation, biochemical, small-molecule microarray, Alexa647 label, 635/667 nm fluorescence (AID 1118); conditions: BSA-A647 binding, fluorescence 635 nm, higher = more signal;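 also: score merges 667 nm emission intensity and signal-to-noise per printed compound spot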
[1] = small-molecule microarray binders of probe aXIP, primary screen, biochemical, NeuroSMM set, 635/667 nm fluorescence (AID 1119); conditions: higher = more signal, called active from +8 up or from −8 down;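 also: probe is the protein aXip251-270 applied at 1 µg/mL to compound-printed slides; binding of probe to printed compounds measured as 667 nm fluorescence plus signal to noise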
[2] = small-molecule binders of probe aNOTCH3, primary screen, biochemical, small-molecule microarray, 635/667 nm fluorescence (AID 1120); conditions: higher = more signal;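 also: probe is a biotin-tagged antibody raised against NOTCH3 rather than NOTCH3 protein; score merges spot fluorescence near 667 nm with spot signal to noise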
[3] = small-molecule binders of probe aNOTCH2, primary screen, biochemical, small-molecule microarray, 635/667 nm fluorescence (AID 1121); conditions: higher = more signal;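 also: score merges feature fluorescence read at 667 nm with its signal to noise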
[4] = biological target: Carbonic anhydrase 2 (Homo sapiens) (UniProt P00918); assay: CAII small-molecule binders, profiling panel, biochemical, small-molecule microarray, Alexa647-labelled CAII (AID 1122); conditions: CAII-A647 binding fluorescence, higher = more signal
[5] = COS7 lysate on small-molecule microarray, probe aHis, 635 nm (AID 1123); conditions: COS7 cell lysate, fluorescence, higher = more signal;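 also: z-score combines 667nm fluorescence intensity with signal-to-noise per printed compound spot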
[6] = compound binding in COS7 lysate, probe aLAP1, primary screen, cell lysate, small-molecule microarray (AID 1124); conditions: probe aLAP1, fluorescence, higher = more signal;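 also: lysate comes from COS7 cells expressing LAP1 and is applied at 0.3 µg/mL; score merges spot fluorescence near 667 nm with signal-to-noise over triplicate slides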
Sam68 (KHDRBS1) = assay: Sam68 small-molecule binders, primary screen, biochemical, small-molecule microarray, 635 nm fluorescence (AID 1125); conditions: small-molecule microarray binding, higher = more signal;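 also: score merges 667 nm channel intensity with signal to noise over triplicate slides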
[7] = test system: Chordin-like protein 2 (CHRDL2); assay: CHRDL2 small-molecule binders, primary screen, biochemical, small-molecule microarray, 635 nm fluorescence (AID 1126); conditions: small-molecule microarray binding, fluorescence 635 nm; higher = more signal;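 also: printed compound slides probed with Chrdl2 protein at 4 µg/mL for 1 h at 4 C; score merges 667 nm emission intensity with signal to noise over three replicate slides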
[8] = biological target: Concanavalin-A (Canavalia ensiformis) (UniProt P02866); assay: ConA small-molecule binders, primary screen, artefact control for SMM control protein annotation, biochemical, small-molecule microarray, Alexa647 label, 635 nm (AID 1127); conditions: ConA-A647 binding fluorescence, higher = more signal;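 also: z combines 667 nm emission intensity with signal-to-noise across three replicate slides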
Sequence of Concanavalin-A (Canavalia ensiformis) (P02866 whole entry, looked up): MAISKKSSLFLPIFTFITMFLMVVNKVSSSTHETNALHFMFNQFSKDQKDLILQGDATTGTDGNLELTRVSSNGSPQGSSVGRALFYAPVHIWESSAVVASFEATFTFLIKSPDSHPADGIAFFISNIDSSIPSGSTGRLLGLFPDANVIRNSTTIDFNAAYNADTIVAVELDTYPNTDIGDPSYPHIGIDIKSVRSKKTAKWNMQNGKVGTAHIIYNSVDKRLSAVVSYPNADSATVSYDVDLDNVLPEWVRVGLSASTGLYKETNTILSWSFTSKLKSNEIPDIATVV

Sequence of Albumin (Bos taurus) (P02769 whole entry, looked up): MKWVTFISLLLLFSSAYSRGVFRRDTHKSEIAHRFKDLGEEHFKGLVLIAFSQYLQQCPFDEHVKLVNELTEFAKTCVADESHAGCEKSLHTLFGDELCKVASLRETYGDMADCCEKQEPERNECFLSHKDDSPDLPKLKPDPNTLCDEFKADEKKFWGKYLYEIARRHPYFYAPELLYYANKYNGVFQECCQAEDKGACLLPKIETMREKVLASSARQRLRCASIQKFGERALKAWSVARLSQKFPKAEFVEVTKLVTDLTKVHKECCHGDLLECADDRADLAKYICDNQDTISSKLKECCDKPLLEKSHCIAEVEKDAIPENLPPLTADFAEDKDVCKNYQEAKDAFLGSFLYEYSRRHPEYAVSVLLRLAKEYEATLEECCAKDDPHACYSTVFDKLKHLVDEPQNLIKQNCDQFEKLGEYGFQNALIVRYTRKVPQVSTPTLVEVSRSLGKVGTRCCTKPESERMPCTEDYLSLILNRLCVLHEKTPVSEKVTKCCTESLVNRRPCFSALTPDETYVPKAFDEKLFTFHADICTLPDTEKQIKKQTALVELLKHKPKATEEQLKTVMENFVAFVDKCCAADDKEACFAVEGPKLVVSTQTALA

**Q.** Which composite z-score (Albumin (Bos taurus)) does the source give for O=C1OCC=C[C@H]2OC34C=CCN(Cn5nnc6ccccc65)C(=O)[C@H]3N(CCCO)C(=O)[C@@H]4[C@@H]12 (stereo not given in full) here?
**A.** -0.877

**Q.** And the composite Z-score [1]?
**A.** -0.309 (inactive)

**Q.** And the composite z-score [2]?
**A.** -0.279

**Q.** What about the composite z-score [3] of the same compound?
**A.** -0.185

**Q.** And the composite z-score [4]?
**A.** 0.847

**Q.** And the composite z-score [5]?
**A.** -0.145

**Q.** And the composite z-score [6]?
**A.** -0.124

**Q.** What about the composite z-score (Sam68 (KHDRBS1)) of the same compound?
**A.** -0.196

**Q.** And the composite z-score [7]?
**A.** -0.682

**Q.** What about the composite z-score [8] of the same compound?
**A.** -0.0288

**Q.** Which results are given for CN(C)c1ccc(C(O)C2C=CC3C(=O)N(c4ccccc4)C(=O)C3N2Nc2ccc([N+](=O)[O-])cc2)cc1 (stereo not given)?
**A.** composite z-score (Albumin (Bos taurus)): 0.653; composite Z-score [1]: 0.103 (inactive); composite z-score [2]: 0.307; composite z-score [3]: -0.133; composite z-score [4]: 0.27; composite z-score [5]: 2.1; composite z-score [6]: 0.15; composite z-score (Sam68 (KHDRBS1)): 1.29; composite z-score [7]: -0.437; composite z-score [8]: 1.05

**Q.** With CC[C@H]1C2=C3C(CC[C@H]4C(OCc5ccc(F)cc5C(F)(F)F)OC[C@](C)([C@@H]34)N(C(=O)OC(C)(C)C)C2)C(COC)C1COC (stereo not given in full) as the compound, how does the composite z-score (Albumin (Bos taurus)) read?
**A.** 0.515

**Q.** What about the composite Z-score [1] of the same compound?
**A.** 0.0377 (inactive)

**Q.** What about the composite z-score [2] of the same compound?
**A.** 0.0851

**Q.** What about the composite z-score [3] of the same compound?
**A.** -0.0372

**Q.** What about the composite z-score [4] of the same compound?
**A.** 0.687

**Q.** And the composite z-score [5]?
**A.** 1.1

**Q.** And the composite z-score [6]?
**A.** -0.115

**Q.** And the composite z-score (Sam68 (KHDRBS1))?
**A.** 0.0783

**Q.** What about the composite z-score [7] of the same compound?
**A.** -0.882

**Q.** What about the composite z-score [8] of the same compound?
**A.** 0.401

**Q.** For COc1ccc(C(O)C2C=CC3C(=O)N(c4ccccc4)C(=O)C3N2Nc2ccc([N+](=O)[O-])cc2)cc1 (stereo not given), which composite z-score (Albumin (Bos taurus)) is on record?
**A.** 0.968

**Q.** What about the composite Z-score [1] of the same compound?
**A.** 1.19 (inactive)

**Q.** What about the composite z-score [2] of the same compound?
**A.** 0.84

**Q.** What about the composite z-score [3] of the same compound?
**A.** 0.495

**Q.** What about the composite z-score [4] of the same compound?
**A.** 0.637

**Q.** What about the composite z-score [5] of the same compound?
**A.** 2.86

**Q.** What about the composite z-score [6] of the same compound?
**A.** 0.64

**Q.** And the composite z-score (Sam68 (KHDRBS1))?
**A.** 1.31

**Q.** What about the composite z-score [7] of the same compound?
**A.** -0.936

**Q.** And the composite z-score [8]?
**A.** 0.989

**Q.** What does the source list for [N-]=[N+]=NCc1ccccc1[C@@H]1OC(c2ccc(OCCCO)cc2)=N[C@]1(CCS(=O)(=O)c1ccccc1)C(=O)NCC(O)CO (stereo not given in full)?
**A.** composite z-score (Albumin (Bos taurus)): 0.979; composite Z-score [1]: 0.131 (inactive); composite z-score [2]: 0.13; composite z-score [3]: 0.208; composite z-score [4]: 0.526; composite z-score [5]: 3.18; composite z-score [6]: 1.01; composite z-score (Sam68 (KHDRBS1)): 1.29; composite z-score [7]: -0.563; composite z-score [8]: 1.18

**Q.** For CN(C)CCCNC(=O)[C@@]1(C)c2ccccc2C(=O)N(Cc2ccccc2)[C@H]1c1ccc(CO)cc1, which composite z-score (Albumin (Bos taurus)) is on record?
**A.** -1.05

**Q.** And the composite Z-score [1]?
**A.** -0.194 (inactive)

**Q.** And the composite z-score [2]?
**A.** -0.264

**Q.** What about the composite z-score [3] of the same compound?
**A.** -0.236

**Q.** What about the composite z-score [4] of the same compound?
**A.** 0.704

**Q.** And the composite z-score [5]?
**A.** -0.358

**Q.** And the composite z-score [6]?
**A.** -0.39

**Q.** What about the composite z-score (Sam68 (KHDRBS1)) of the same compound?
**A.** -0.0419

**Q.** And the composite z-score [7]?
**A.** -0.19

**Q.** What about the composite z-score [8] of the same compound?
**A.** -0.371

**Q.** For COC(=O)Cn1c(C(=O)N(C)C)cc2c1C[C@H]1CN(C(=O)c3ccccc3)[C@@](Cc3ccc(F)cc3)(C(=O)OC)[C@@H]21, which composite z-score (Albumin (Bos taurus)) is on record?
**A.** 0.944

**Q.** What about the composite Z-score [1] of the same compound?
**A.** -0.155 (inactive)

**Q.** And the composite z-score [2]?
**A.** 0.541

**Q.** What about the composite z-score [3] of the same compound?
**A.** 0.267

**Q.** And the composite z-score [4]?
**A.** 0.884

**Q.** What about the composite z-score [5] of the same compound?
**A.** 0.56

**Q.** What about the composite z-score [6] of the same compound?
**A.** 0.108

**Q.** And the composite z-score (Sam68 (KHDRBS1))?
**A.** -0.167

**Q.** What about the composite z-score [7] of the same compound?
**A.** 0.0171

**Q.** What about the composite z-score [8] of the same compound?
**A.** 0.136

**Q.** Which results are given for O=C1N(Cc2ccccc2)c2ccccc2[C@@H]2OC(c3ccc(OCCCO)cc3)=N[C@]12Cc1ccccc1?
**A.** composite z-score (Albumin (Bos taurus)): -0.34; composite Z-score [1]: -0.296 (inactive); composite z-score [2]: -0.0362; composite z-score [3]: -0.0146; composite z-score [4]: 0.607; composite z-score [5]: 2.23; composite z-score [6]: -0.327; composite z-score (Sam68 (KHDRBS1)): 1.3; composite z-score [7]: 0.29; composite z-score [8]: 1.11

**Q.** For CC(C)N1C(=O)c2ccccc2[C@@H](C(=O)NC2CC2)[C@@H]1c1ccc(CO)cc1, which composite z-score (Albumin (Bos taurus)) is on record?
**A.** 0.368

**Q.** What about the composite Z-score [1] of the same compound?
**A.** 0.131 (inactive)

**Q.** And the composite z-score [2]?
**A.** 0.0246

**Q.** And the composite z-score [3]?
**A.** -0.161

**Q.** What about the composite z-score [4] of the same compound?
**A.** 0.742

**Q.** What about the composite z-score [5] of the same compound?
**A.** 0.467

**Q.** And the composite z-score [6]?
**A.** 0.37

**Q.** And the composite z-score (Sam68 (KHDRBS1))?
**A.** 0.343

**Q.** What about the composite z-score [7] of the same compound?
**A.** 0.593

**Q.** What about the composite z-score [8] of the same compound?
**A.** 0.697

**Q.** Which composite z-score (Albumin (Bos taurus)) does the source give for CO[C@]12C=C(Br)[C@@H](C[C@@H]1c1cccc(C)c1)[C@@]1(CO1)C2=O here?
**A.** 0.223

**Q.** What about the composite Z-score [1] of the same compound?
**A.** 0.379 (inactive)

**Q.** And the composite z-score [2]?
**A.** -0.0311

**Q.** What about the composite z-score [3] of the same compound?
**A.** -0.132

**Q.** And the composite z-score [4]?
**A.** 0.354

**Q.** And the composite z-score [5]?
**A.** 0.288

**Q.** And the composite z-score [6]?
**A.** -0.071

**Q.** What about the composite z-score (Sam68 (KHDRBS1)) of the same compound?
**A.** 0.189

**Q.** What about the composite z-score [7] of the same compound?
**A.** 0.306

**Q.** And the composite z-score [8]?
**A.** 0.123
